Screening data (PubChem)
MCF10A rerep: A quantitative high throughput screen for small molecules that induce DNA re-replication in MCF 10a normal breast cells; MCF 10A DNA re-replication, Hoechst nuclear intensity, 48 h; Potency, µM (series often up to 46.1 µM), usual class: activators; 2.9% of 350,000 active; AID 624296, 2012; also: nearly all actives have a fitted effect of over 50% in size
KB-3-1 tox: qHTS assay for MDR1-selective chemotherapeutics: Primary screen using the parental adenocarcinoma cell KB-3-1; KB-3-1 viability, CellTiter-Glo ATP luminescence, 72 h; Potency, µM (titrated, usually from 46.1 µM), most hits filed as cytotoxic; 1.4% of 400,000 active; AID 1347075, 2019; also: nearly all actives have a fitted effect of over 60% in size
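Viability of parental KB-3-1 cells, measured by CellTiter-Glo luminescence, followed a 72 h incubation at 37 °C with pinned compounds in phenol-red-free DMEM containing 10% FBS.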
IL-1B inflam inh: qHTS for Inhibitors of Inflammasome Signaling: IL-1-beta AlphaLISA Primary Screen; 4.7% of 360,000 active; activity change, % at 57.5 µM; THP-1 LPS/ATP IL-1B secretion, AlphaLISA, 16 h; hits give low values; in the data active = activity change below about -50%; inconclusive = mostly about -30% to -49%
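Secreted IL-1B measured by AlphaLISA bead assay after 16 h compound exposure of THP-1 cells; compounds (final up to 57.5 uM) added 1 h before LPS (250 ng/mL) and ATP (1.25 mM) stimulation; lower signal means less secretion.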
SW480 rerep: A quantitative high throughput screen for small molecules that induce DNA re-replication in SW480 colon adenocarcinoma cells; 1.8% of 340,000 active; Potency, µM (top dose mostly 46.1 µM), usual class: activators; SW480 DNA re-replication, Hoechst DNA content imaging, 48 h; also: nearly all actives have a fitted effect of over 55% in size
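Readout is total intensity of Hoechst-stained nuclei, excited at 405 nm and collected at 500-530 nm. Compound treatment lasted 48 hr at 37 C in 5% CO2 before staining.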
KB-V1 cytotox: qHTS assay for MDR1-selective chemotherapeutics: Primary screen using the drug-selected MDR subline cells KB-V1; 3.4% of 400,000 active; KB-V1 MDR cells viability, CellTiter-Glo, 72 h; AID 1347076, 2019; Potency, µM (top dose mostly 46.1 µM), hits mostly cytotoxic; also: nearly all actives have a fitted effect of over 60% in size
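Readout: CellTiter-Glo luminescence, 10 min after addition. Cells: KB-V1 MDR subline, 72 h at 37 degrees C with compound. Analysis: corrected, normalized data fitted to concentration-effect curves.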
Each line names hits and unclear results; the compound was inactive in the other large screens; ! = a repeat was not active. Compounds with a hit are over-represented: about 9.9% of the library has one in this group of screens. Unless noted, calls follow the shape of the dose curve; as a rule, active = well fitted curve in the direction sought with a large enough effect; inconclusive = small, poorly fitted or top-dose-only effect, or another doubt; inactive = no such curve, though single readings can be large; an effect the other way counts as inactive or inconclusive.

CSc1ccc(CN2CCC(CO)(Cc3ccc(Cl)cc3)CC2)cc1	MCF10A rerep inconclusive, KB-3-1 tox inconclusive, IL-1B inflam inh -94.2, SW480 rerep inconclusive, KB-V1 cytotox inconclusive
CCCCOC(=O)Nc1nc2ccc(OC)cc2s1	none
O=C(Cc1ccccc1)Nc1ccc2c(c1)OC1(CCCC1)O2	KB-V1 cytotox inconclusive
CC(C)CCNC(=O)c1ccccc1SCC(=O)NC1CCCCCCC1	KB-V1 cytotox 5.8µM
CN(NC(=O)c1ccc(Cl)cc1)c1nc(-c2ccccc2)nnc1C(F)(F)F	MCF10A rerep inconclusive, KB-3-1 tox inconclusive, KB-V1 cytotox 15µM
O=c1cnn(Cc2ccc(Cl)c(Cl)c2)c2ccccc12	KB-3-1 tox inconclusive, KB-V1 cytotox inconclusive
COc1cc(CNCCc2ccc(F)cc2)ccc1OCc1ccc(Cl)nc1	KB-3-1 tox inconclusive, IL-1B inflam inh -56, KB-V1 cytotox inconclusive
Cc1cc(C)c2cc(C)c3nnc(SCC(=O)NCc4ccc5c(c4)OCO5)n3c2c1	IL-1B inflam inh -59, KB-V1 cytotox 2.3µM
N#C/C(=C1/C(=O)Nc2ccc(Br)cc21)c1ccccn1	IL-1B inflam inh -61.8
Cc1ccc2[nH]c(=O)c(CN(Cc3ccc4c(c3)OCO4)Cc3nnnn3Cc3ccco3)cc2c1	IL-1B inflam inh -59
COCCn1c(N)c(S(=O)(=O)c2cccs2)c2nc3ccccc3nc21	MCF10A rerep 23µM
COCCn1c(=S)[nH]c2cc(C(=O)NCCCN3CCOCC3)ccc2c1=O	none
COc1ccc(C(C)NC(=O)c2cccc([N+](=O)[O-])c2)cc1OC (centres undefined)	KB-V1 cytotox 16µM
O=C(Nc1ccc(C(=O)N2CCOCC2)cc1)c1ccccc1	none
CCCCn1c(N)c(N(CC)C(=O)c2ccc(-c3ccc(Cl)cc3)o2)c(=O)[nH]c1=O	KB-V1 cytotox inconclusive
O=C(Cc1ccccc1)Nc1c(C(=O)Nc2ccccc2F)oc2ccccc12	none (no result: MCF10A rerep, IL-1B inflam inh, SW480 rerep)
O=C(Nc1csc([N+](=O)[O-])c1)Nc1ccccc1Cl	MCF10A rerep 12µM, IL-1B inflam inh -98, KB-V1 cytotox inconclusive
Cc1nn(C2CCS(=O)(=O)C2)c2nc(C3CC3)cc(C(=O)Nc3ccc(C(N)=O)cc3)c12 (centres undefined)	none
CC1(C)CC1C(=O)Nc1ccc([N+](=O)[O-])cc1Br (centres undefined)	none
O=C(Nc1ccc(OC(F)(F)F)cc1)c1[nH]ncc1[N+](=O)[O-]	MCF10A rerep inconclusive
CC1=C(C(=O)Nc2ccccc2C)C(c2ccc(C)o2)n2c(s/c(=C/c3ccccc3)c2=O)=N1 (centres undefined)	none
O=C(Nc1ccc(NC(=O)c2sc3ccccc3c2Cl)cc1)c1ccco1	MCF10A rerep 12µM, SW480 rerep inconclusive
COc1cc(CNCc2ccc(SC)cc2)cc(OC)c1	MCF10A rerep inconclusive, KB-V1 cytotox inconclusive
Cc1cc(Nc2ccc(Br)cc2)nc(C)n1	KB-V1 cytotox inconclusive (no result: MCF10A rerep, IL-1B inflam inh, SW480 rerep)
CC1(C)c2[nH]c3ccccc3c2C[C@@H]2C(=O)N(Cc3ccccc3)C(=O)N21	MCF10A rerep 23µM, SW480 rerep inconclusive, KB-V1 cytotox inconclusive (no result: IL-1B inflam inh)
O=C(Nc1ccc(NC(=O)c2ccco2)cc1)c1ccco1	none
Cc1ccc2occ(/C=N/NC(=O)c3ccccc3O)c(=O)c2c1	KB-3-1 tox inconclusive, SW480 rerep 18µM
Cc1nn(-c2ccccc2)c(Cl)c1C(=O)N1CCN(c2ncnc3c2cnn3-c2ccccc2)CC1	MCF10A rerep inconclusive, KB-3-1 tox inconclusive, IL-1B inflam inh -73.7, SW480 rerep inconclusive, KB-V1 cytotox inconclusive
CC1CN(c2nc3c(c(=O)[nH]c(=O)n3C)n2Cc2ccccc2F)CC(C)O1 (centres undefined)	KB-V1 cytotox 18µM
O=C(COC(=O)/C=C/c1cccc(C(F)(F)F)c1)NCc1ccco1	none
CN1C(=O)c2cccc3c(N(C)C)ccc(c23)C1=O	KB-V1 cytotox 11.6µM
Cc1ccc(-c2ccc(/C=N\NC(=O)C3C(=O)NCC3c3ccccc3)o2)cc1Cl (centres undefined)	MCF10A rerep inconclusive, IL-1B inflam inh -55, SW480 rerep inconclusive
NC1=NC(c2ccc(Br)cc2)n2c(nc3ccccc32)N1 (centres undefined)	IL-1B inflam inh -81.3!
Cc1ccccc1C(=O)Nc1cc(S(=O)(=O)N2CCCCC2)ccc1N1CCN(C)CC1	KB-3-1 tox inconclusive, KB-V1 cytotox inconclusive
CCC1CCc2c(sc(NC(=O)C3c4ccccc4Oc4ccccc43)c2C#N)C1 (centres undefined)	KB-V1 cytotox inconclusive (no result: MCF10A rerep, IL-1B inflam inh, SW480 rerep)
CC1CN(c2c(F)c(N)c3c(=O)c(C(=O)O)cn(C4CC4)c3c2F)CC(C)N1 (centres undefined)	none (no result: KB-3-1 tox, IL-1B inflam inh, KB-V1 cytotox)
COc1cccc(N2CCN(c3c(C#N)c(C(F)(F)F)nn3C)CC2)c1	IL-1B inflam inh -51, KB-V1 cytotox 13µM
CCOc1nc(-c2ccc(Cl)cc2)nc2ccccc12	none
COc1ccc(/C=C/C(=O)NC(=S)NCCc2ccc(OC)c(OC)c2)cc1	MCF10A rerep inconclusive, SW480 rerep 10µM, KB-V1 cytotox inconclusive
COc1ccc(-n2c(SCc3nnc(-c4ccccc4)o3)nnc2-c2ccccc2)cc1	KB-V1 cytotox 2.3µM
CS(=O)(=O)c1ccc(NS(=O)(=O)c2ccc(Cl)c(C(=O)NCc3ccco3)c2)cc1	none
CC(C)(C)c1ccc(NC(=O)CCNC(=O)c2ccco2)cc1	none
COc1cc(SC)ccc1C(=O)Nc1ccc(S(=O)(=O)N2CCCC2)cc1	none
Cc1cc(C)c2c(/C=C/c3ccc(N(C)C)cc3)ccnc2c1	KB-V1 cytotox inconclusive (no result: MCF10A rerep, IL-1B inflam inh, SW480 rerep)
